Data taken from PubChem BioAssay (Tox21).
Several values for one entry are separate records, joined by “and”; a condition that tells them apart may be missing. Equal values may be shown once. Records with an inconclusive call do not appear. Where a call stands in place of a potency, no number is given. Some structures have more than one record in an assay (separate samples or runs), and their calls can disagree. Activity calls are given as the source filed them. Unless noted, calls follow the shape of the dose curve; as a rule, active = well fitted curve in the direction sought with a large enough effect in the repeat runs; inconclusive = weak or mixed curves; inactive = no such curve, though single readings can be large; an effect the other way counts as inactive or inconclusive.

Assays:
[1] = Human pregnane X receptor (PXR) small molecule agonists, qHTS cell viability counter screen (AID 1346977); conditions: PXR-Luc HepG2 viability, CellTiter-Fluor, 24 h; series mostly up to 92.4 µM; also: nearly all actives have a fitted effect of over 50% in size; also: potency is read from the fitted curve at half-maximal effect
Procedure, shortened: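 In each well, the PXR reporter HepG2 line was checked for viability: CellTiter-Fluor reagent added 23hr post-dosing, fluorescence read after 1hr incubation at 37C.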

[2] = Caspase-3/7 induction in HepG2 cells by small molecules, qHTS assay (AID 1346978); conditions: HepG2 caspase-3/7 activation, Caspase-Glo luminescence, 17 h; series mostly up to 92.4 µM; also: nearly all actives have a fitted effect of over 15% in size; also: potency is read from the fitted curve at half-maximal effect
Procedure, shortened: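 Caspase-3/7 induction was measured by Caspase-Glo 3/7 luminescence (30 min, room temperature) after a 17 hr compound exposure of wild-type HepG2 cells seeded at 2,000 per well and pre-incubated 5 hr.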

[3] = Caspase-3/7 induction in CHO-K1 cells by small molecules, qHTS cell viability counter screen (AID 1346979); conditions: CellTiter-Fluor fluorescence, 17 h; series mostly up to 92.4 µM; also: nearly all actives have a fitted effect of over 35% in size; also: potency is read from the fitted curve at half-maximal effect
Procedure, shortened: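 Following a 5hr settling period, CHO-K1 cells at 1,500 per well received DMSO-dissolved compounds. Cell viability was quantified 16hr later by CellTiter-Fluor fluorescence, measured after 1hr with reagent at 37C.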

[4] = Caspase-3/7 induction in CHO-K1 cells by small molecules, qHTS assay (AID 1346980); conditions: CHO-K1 caspase-3/7 induction, Caspase-Glo luminescence, 17 h; series mostly up to 92.4 µM; also: nearly all actives have a fitted effect of over 15% in size; also: potency is read from the fitted curve at half-maximal effect
Procedure, shortened: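 Luminescent Caspase-Glo 3/7 read (30min, room temperature) quantified apoptosis induction. Cells were wild-type CHO-K1, treated with compound for 17hr at 37 C and 5% CO2.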

[5] = Caspase-3/7 induction in HepG2 cells by small molecules, qHTS cell viability counter screen (AID 1346981); conditions: CellTiter-Fluor fluorescence, 17 h; series mostly up to 92.4 µM; also: nearly all actives have a fitted effect of over 30% in size; also: potency is read from the fitted curve at half-maximal effect
Procedure, shortened: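 Fluorescence read-out of live-cell protease activity (CellTiter-Fluor) after 1 hr with reagent. This was measured in the same wells as the caspase-3/7 luminescence, on HepG2 cells exposed to DMSO-dissolved compounds for 16 hr at 37 C.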

[6] = target: Nuclear receptor subfamily 1 group I member 2 (Homo sapiens) (UniProt O75469); assay: Human pregnane X receptor (PXR) small molecule agonists, qHTS assay (AID 1346982); conditions: PXR-Luc HepG2, CYP3A4 luciferase reporter, 24 h; series mostly up to 92.4 µM; also: nearly all actives have a fitted effect of over 35% in size; also: potency is read from the fitted curve at half-maximal effect
Procedure, shortened: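 HepG2 PXR-Luc reporter line, 5% charcoal-stripped FBS; 5 hr pre-incubation, compound (DMSO) 24 hr at 37 C/5% CO2; ONE-Glo 30 min RT; luminescence read-out.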

[7] = target: Acetylcholinesterase (Homo sapiens) (UniProt P22303); assay: Acetylcholinesterase (AChE) small molecule antagonists: colormetric cell-based qHTS assay (AID 1347395; calls by dose curve; also: nearly all actives have a fitted effect of over 30% in size; also: potency is read from the fitted curve at half-maximal effect); conditions: SH-SY5Y cells AChE activity, colorimetric (Ellman); series mostly up to 115 µM
Procedure, shortened: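 After overnight attachment at 37 C, SH-SY5Y cells get 30 min compound exposure; detection cocktail (acetylthiocholine, DTNB) then incubates 90 min at 37 C, and absorbance reflects AChE-generated thiocholine.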

[8] = target: Acetylcholinesterase (Homo sapiens) (UniProt P22303); assay: Acetylcholinesterase (AChE) small molecule antagonists: enzyme-based qHTS assay (AID 1347397; calls by dose curve; also: nearly all actives have a fitted effect of over 55% in size); conditions: Potency: AChE enzyme activity inhibition; series mostly up to 115 µM
Procedure, shortened: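 Colorimetric DTNB readout of acetylthiocholine hydrolysis, 10 min at room temperature, after 30 min room-temperature exposure of 50 mU/mL recombinant human enzyme to compound; DMSO vehicle control.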

[9] = target: Acetylcholinesterase (Homo sapiens) (UniProt P22303); assay: Acetylcholinesterase (AChE) small molecule antagonists: fluorescence cell-based qHTS assay (AID 1347398; calls by dose curve; also: nearly all actives have a fitted effect of over 50% in size; also: potency is read from the fitted curve at half-maximal effect); conditions: SH-SY5Y cells; Potency: AChE activity; series mostly up to 115 µM
Procedure, shortened: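 Cellular AChE activity read as thiocholine from acetylthiocholine hydrolysis, detected by Thiolite Green fluorescence at 490/520 nm after 40 min at room temperature. Compounds were pre-incubated 30 min at 37 C on adherent SH-SY5Y cells.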

[10] = target: Acetylcholinesterase (Homo sapiens) (UniProt P22303); assay: Acetylcholinesterase (AChE) small molecule antagonists: enzyme-based qHTS assay with human liver microsomes (AID 1347399; calls by dose curve; also: nearly all actives have a fitted effect of over 60% in size); conditions: Potency: qHTS inhibition; series mostly up to 115 µM
Procedure, shortened: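 Recombinant human AChE (50 mU/mL in the enzyme mix) and human liver microsomes (0.25 mg/mL final) were preincubated with compound and NADPH (0.25 mg/mL final) for 30 min at 37 C. Acetylthiocholine/DTNB was then added; thiocholine was read colorimetrically after 10 min at room temperature.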

[11] = target: Cytochrome P450 2D6 (Homo sapiens) (UniProt P10635); assay: Cytochrome P450 Family 2 Subfamily D Member 6 (CYP2D6) small molecule antagonists: luciferase reporter qHTS assay (AID 1671196); conditions: P450-Glo CYP2D6 enzyme assay, luciferin luminescence, 1 h; series mostly up to 115 µM; also: nearly all actives have a fitted effect of over 50% in size; also: potency is read from the fitted curve at half-maximal effect
Procedure, shortened: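 Luminogenic proluciferin substrate, CYP2D6 enzyme; 10 min RT preincubation with compound, NADPH regeneration system added, 1 h RT. Stop/detection reagent, 20 min RT, luminescence read (RLU). Signal proportional to CYP activity.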

[12] = target: Cytochrome P450 2C19 (Homo sapiens) (UniProt P33261); assay: Cytochrome P450 Family 2 Subfamily C Member 19 (CYP2C19) small molecule antagonists: luciferase reporter qHTS assay (AID 1671197); conditions: P450-Glo CYP2C19 enzyme, luciferin luminescence, 1 h; series mostly up to 115 µM; also: nearly all actives have a fitted effect of over 65% in size; also: potency is read from the fitted curve at half-maximal effect
Procedure, shortened: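 Light output is proportional to CYP2C19 activity: proluciferin substrate is converted to luciferin, then detected by a luciferin detection reagent that also stops the 1 h, 37C NADPH-driven reaction. Ketoconazole serves as positive control.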

[13] = target: Cytochrome P450 2C9 (Homo sapiens) (UniProt P11712); assay: Cytochrome P450 Family 2 Subfamily C Member 9 (CYP2C9) small molecule antagonists: luciferase reporter qHTS assay (AID 1671198); conditions: P450-Glo CYP2C9 enzyme assay, luciferin luminescence; series mostly up to 115 µM; also: nearly all actives have a fitted effect of over 50% in size; also: potency is read from the fitted curve at half-maximal effect
Procedure, shortened: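 Enzyme-substrate mix preincubated with compound 10 min at room temperature; reaction started with NADPH regeneration solution, 1 h 37C. Luminescent luciferin product read after 20 min detection reagent.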

[14] = target: Voltage-gated inwardly rectifying potassium channel KCNH2 (Homo sapiens) (UniProt Q12809); assay: Human Ether-a-go-go-Related Gene (hERG) channel small molecule antagonists: fluorescence cell-based qHTS assay (AID 1671200); conditions: hERG-U2OS cells, FluxOR thallium flux fluorescence; series mostly up to 76.8 µM; also: nearly all actives have a fitted effect of over 50% in size; also: potency is read from the fitted curve at half-maximal effect
Procedure, shortened: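 In this thallium-flux screen, overnight-cultured U2OS cells bearing the channel are dye-loaded in darkness for an hour, rested 10 min at room temperature, and then monitored kinetically at 480/540 nm for two minutes post-stimulus.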

[15] = target: Cytochrome P450 3A4 (Homo sapiens) (UniProt P08684); assay: Cytochrome P450 Family 3 Subfamily A Member 4 (CYP3A4) small molecule antagonists: luciferase reporter qHTS assay (AID 1671201); conditions: P450-Glo CYP3A4 enzyme, luciferin luminescence, 1 h; series mostly up to 115 µM; also: nearly all actives have a fitted effect of over 50% in size
Procedure, shortened: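 CYP3A4 activity was followed with a P450-Glo proluciferin substrate. Test compounds in DMSO were preincubated 10 min; NADPH regeneration then ran 1 h, and light output was read 20 min after detection reagent.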

[16] = target: Cytochrome P450 1A2 (Homo sapiens) (UniProt P05177); assay: Cytochrome P450 Family 1 Subfamily A Member 2 (CYP1A2) small molecule antagonists: luciferase reporter qHTS assay (AID 1671199); conditions: P450-Glo CYP1A2 enzyme, luciferin luminescence, 1 h; series mostly up to 115 µM; also: nearly all actives have a fitted effect of over 50% in size; also: potency is read from the fitted curve at half-maximal effect
Procedure, shortened: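 Luminescence readout (relative luminescence units) after luciferin detection reagent, 20 min RT. Preceded by 1 h room-temperature CYP1A2 reaction with NADPH regeneration solution following 10 min compound preincubation with enzyme and proluciferin substrate. Furafylline positive control.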

[17] = target: Nuclear receptor subfamily 1 group I member 2 (Rattus norvegicus) (UniProt Q9R1A7); assay: Rat pregnane X receptor (rPXR) activation by small molecules, qHTS assay (AID 1346983); conditions: rPXR luciferase reporter cells, One-Glo luminescence, 24 h; max activation: stronger effect = higher value; also: nearly all actives have a fitted effect of over 20% in size
Procedure, shortened: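 Luminescent readout (One-Glo luciferase, 30 min room temperature) followed 24 hr compound treatment at 37 C of rPXR cells plated 2,000 per well and preincubated 5hr; qHTS format with compounds delivered in DMSO.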

[18] = target: Nuclear receptor subfamily 1 group I member 2 (Homo sapiens) (UniProt O75469); assay: CYP3A4 induction through human pregnane X receptor (PXR) by small molecules, qHTS assay (AID 1346984); conditions: DPX-2 HepG2 PXR, CYP3A4-luciferin luminescence, 24 h; series mostly up to 46.1 µM; also: nearly all actives have a fitted effect of over 40% in size
Procedure, shortened: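 HepG2-derived DPX-2 line carrying PXR plus a CYP3A4-promoter luciferase reporter; cells plated 5 hr, compound-exposed 24 hr at 37C. CYP3A4 activity probed with 3uM (final) Luciferin-IPA for 3hr, then luciferase read after One-Glo.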

[19] = target: Nuclear receptor subfamily 1 group I member 2 (Homo sapiens) (UniProt O75469); assay: Human pregnane X receptor (PXR) activation by small molecules, qHTS assay (AID 1346985); conditions: DPX-2 HepG2 CYP3A4-luciferase, 24 h; series mostly up to 38.3 µM; also: nearly all actives have a fitted effect of over 40% in size
Procedure, shortened: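 DPX-2 cells (HepG2 co-transfected with a PXR response element and a CYP3A4-promoter luciferase construct) were seeded at 2,000 per well, rested 5 hr at 37C, then exposed to DMSO-dissolved compounds for 24 hr. Activation was read as luciferase luminescence.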

Sequence of Nuclear receptor subfamily 1 group I member 2 (Homo sapiens) (O75469 whole entry, looked up): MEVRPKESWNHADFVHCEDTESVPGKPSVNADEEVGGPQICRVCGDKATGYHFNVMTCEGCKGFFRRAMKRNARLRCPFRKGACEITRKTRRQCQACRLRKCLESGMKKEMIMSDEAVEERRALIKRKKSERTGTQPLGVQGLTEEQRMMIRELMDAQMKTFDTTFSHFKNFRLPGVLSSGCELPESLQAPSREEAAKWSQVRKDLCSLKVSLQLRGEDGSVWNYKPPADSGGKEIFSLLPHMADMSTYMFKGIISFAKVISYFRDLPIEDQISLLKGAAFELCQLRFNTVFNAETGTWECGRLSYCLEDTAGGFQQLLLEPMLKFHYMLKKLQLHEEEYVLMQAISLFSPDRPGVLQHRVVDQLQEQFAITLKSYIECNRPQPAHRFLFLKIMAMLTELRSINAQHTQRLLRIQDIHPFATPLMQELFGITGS
Sequence of Nuclear receptor subfamily 1 group I member 2 (Rattus norvegicus) (Q9R1A7 whole entry, looked up): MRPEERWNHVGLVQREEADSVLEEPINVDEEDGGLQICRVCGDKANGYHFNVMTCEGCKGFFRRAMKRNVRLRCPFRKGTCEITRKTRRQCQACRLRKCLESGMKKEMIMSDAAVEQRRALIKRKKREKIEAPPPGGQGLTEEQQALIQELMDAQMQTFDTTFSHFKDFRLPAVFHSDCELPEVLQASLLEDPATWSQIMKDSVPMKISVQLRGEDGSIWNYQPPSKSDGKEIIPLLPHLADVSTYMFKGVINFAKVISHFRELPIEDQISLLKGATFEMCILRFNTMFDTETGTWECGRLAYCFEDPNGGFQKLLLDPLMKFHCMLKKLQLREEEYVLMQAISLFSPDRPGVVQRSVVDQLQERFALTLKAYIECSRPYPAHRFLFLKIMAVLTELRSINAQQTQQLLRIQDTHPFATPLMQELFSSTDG
Sequence of Acetylcholinesterase (Homo sapiens) (P22303 whole entry, looked up): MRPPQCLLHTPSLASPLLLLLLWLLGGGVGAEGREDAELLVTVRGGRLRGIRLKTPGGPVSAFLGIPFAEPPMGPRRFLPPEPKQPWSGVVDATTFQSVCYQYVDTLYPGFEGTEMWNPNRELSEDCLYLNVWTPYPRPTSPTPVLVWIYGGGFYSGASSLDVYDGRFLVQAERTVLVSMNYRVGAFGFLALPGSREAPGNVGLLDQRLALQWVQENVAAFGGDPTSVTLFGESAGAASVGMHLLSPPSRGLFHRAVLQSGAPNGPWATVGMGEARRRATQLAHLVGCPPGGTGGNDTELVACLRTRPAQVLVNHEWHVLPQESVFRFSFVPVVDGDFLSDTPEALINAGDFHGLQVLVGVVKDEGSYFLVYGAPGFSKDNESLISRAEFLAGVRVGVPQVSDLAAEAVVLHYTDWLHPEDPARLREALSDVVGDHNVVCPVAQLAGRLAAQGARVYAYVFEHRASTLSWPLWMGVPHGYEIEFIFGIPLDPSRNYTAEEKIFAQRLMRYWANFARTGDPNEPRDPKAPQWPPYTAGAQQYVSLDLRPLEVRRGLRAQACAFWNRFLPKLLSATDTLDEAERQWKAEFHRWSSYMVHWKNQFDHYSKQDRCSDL
Sequence of Cytochrome P450 2C9 (Homo sapiens) (P11712 whole entry, looked up): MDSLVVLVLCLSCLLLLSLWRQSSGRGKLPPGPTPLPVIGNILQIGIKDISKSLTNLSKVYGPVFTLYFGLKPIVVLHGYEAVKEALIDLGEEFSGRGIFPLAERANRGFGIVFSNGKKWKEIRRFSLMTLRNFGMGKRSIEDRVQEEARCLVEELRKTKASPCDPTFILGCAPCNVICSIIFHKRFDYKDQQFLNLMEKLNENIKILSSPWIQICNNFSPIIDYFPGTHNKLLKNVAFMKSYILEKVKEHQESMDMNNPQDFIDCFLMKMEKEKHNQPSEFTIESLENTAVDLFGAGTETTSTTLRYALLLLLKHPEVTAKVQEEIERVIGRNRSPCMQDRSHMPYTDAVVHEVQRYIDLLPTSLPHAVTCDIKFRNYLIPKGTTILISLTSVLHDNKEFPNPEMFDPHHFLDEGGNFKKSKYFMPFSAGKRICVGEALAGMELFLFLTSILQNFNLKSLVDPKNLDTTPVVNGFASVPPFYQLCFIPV
Sequence of Cytochrome P450 2C19 (Homo sapiens) (P33261 whole entry, looked up): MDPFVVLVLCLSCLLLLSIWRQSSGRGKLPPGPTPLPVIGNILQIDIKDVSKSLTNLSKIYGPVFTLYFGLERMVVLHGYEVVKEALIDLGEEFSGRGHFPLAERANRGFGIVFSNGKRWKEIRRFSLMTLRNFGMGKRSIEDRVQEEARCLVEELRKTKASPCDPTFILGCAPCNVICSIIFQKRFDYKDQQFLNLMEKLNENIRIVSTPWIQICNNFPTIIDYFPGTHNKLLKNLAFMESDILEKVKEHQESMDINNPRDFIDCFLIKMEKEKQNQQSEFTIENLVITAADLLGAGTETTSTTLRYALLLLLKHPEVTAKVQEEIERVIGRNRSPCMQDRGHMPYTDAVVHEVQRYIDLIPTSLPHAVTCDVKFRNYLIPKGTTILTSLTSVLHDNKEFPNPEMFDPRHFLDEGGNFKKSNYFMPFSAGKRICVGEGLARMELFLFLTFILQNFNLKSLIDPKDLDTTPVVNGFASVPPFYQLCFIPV
Sequence of Cytochrome P450 1A2 (Homo sapiens) (P05177 whole entry, looked up): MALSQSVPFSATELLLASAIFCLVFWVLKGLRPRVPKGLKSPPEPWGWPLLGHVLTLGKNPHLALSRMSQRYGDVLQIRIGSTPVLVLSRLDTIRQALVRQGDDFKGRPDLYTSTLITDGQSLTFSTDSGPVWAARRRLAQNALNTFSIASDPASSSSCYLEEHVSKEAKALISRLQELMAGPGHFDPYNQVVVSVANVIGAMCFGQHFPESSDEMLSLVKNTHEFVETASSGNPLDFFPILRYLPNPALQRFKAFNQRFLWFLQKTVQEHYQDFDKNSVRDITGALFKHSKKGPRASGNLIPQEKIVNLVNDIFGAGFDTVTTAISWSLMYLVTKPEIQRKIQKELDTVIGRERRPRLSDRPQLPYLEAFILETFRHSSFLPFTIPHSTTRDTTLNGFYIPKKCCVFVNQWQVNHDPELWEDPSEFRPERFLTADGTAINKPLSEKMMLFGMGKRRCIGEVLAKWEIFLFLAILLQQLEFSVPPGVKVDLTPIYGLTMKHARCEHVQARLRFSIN
Sequence of Cytochrome P450 3A4 (Homo sapiens) (P08684 whole entry, looked up): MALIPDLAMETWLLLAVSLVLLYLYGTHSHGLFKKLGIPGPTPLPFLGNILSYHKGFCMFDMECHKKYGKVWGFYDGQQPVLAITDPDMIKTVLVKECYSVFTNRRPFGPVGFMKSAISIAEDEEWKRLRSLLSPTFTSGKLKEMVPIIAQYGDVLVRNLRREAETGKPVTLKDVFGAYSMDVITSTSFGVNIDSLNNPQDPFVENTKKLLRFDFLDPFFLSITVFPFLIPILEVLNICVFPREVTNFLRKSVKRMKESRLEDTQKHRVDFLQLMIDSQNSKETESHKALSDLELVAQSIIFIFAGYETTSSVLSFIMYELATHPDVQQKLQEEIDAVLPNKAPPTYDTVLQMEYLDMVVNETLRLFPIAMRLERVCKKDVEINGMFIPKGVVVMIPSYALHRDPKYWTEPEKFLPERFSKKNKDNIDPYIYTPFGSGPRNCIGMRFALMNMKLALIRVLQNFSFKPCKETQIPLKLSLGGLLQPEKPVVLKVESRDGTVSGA
Sequence of Voltage-gated inwardly rectifying potassium channel KCNH2 (Homo sapiens) (Q12809 whole entry, looked up): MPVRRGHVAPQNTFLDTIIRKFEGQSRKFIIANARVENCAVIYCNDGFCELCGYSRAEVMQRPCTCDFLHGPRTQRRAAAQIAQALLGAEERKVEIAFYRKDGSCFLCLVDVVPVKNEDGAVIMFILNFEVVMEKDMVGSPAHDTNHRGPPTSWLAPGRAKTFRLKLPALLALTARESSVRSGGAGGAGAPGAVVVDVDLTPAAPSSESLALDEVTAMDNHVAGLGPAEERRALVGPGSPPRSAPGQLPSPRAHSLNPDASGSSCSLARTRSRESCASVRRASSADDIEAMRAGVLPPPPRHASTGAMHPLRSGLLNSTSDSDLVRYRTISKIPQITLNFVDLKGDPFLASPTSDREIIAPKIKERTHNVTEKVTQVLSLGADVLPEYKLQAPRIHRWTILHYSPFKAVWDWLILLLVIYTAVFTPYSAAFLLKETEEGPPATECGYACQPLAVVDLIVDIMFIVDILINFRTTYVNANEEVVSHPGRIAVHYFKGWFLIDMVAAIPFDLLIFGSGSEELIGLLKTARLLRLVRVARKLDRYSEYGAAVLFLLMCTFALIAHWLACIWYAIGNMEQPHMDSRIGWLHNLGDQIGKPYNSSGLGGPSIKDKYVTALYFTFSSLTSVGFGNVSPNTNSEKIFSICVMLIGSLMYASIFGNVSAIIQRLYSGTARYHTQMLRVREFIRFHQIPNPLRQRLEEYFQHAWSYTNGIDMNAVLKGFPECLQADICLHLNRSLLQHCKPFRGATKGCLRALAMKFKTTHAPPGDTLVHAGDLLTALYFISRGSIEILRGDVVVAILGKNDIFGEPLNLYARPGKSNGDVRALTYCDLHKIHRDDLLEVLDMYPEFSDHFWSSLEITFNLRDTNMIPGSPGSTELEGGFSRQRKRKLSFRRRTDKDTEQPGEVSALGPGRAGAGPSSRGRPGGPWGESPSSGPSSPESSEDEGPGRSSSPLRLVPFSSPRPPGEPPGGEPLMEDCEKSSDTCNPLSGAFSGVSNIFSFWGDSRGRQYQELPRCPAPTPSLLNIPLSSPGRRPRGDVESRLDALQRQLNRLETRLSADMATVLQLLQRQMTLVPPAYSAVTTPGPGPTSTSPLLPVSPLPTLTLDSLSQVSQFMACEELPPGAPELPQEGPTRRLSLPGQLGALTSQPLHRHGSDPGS

Structure (SMILES) | Potency [1] | Potency [2] | Potency [3] | Potency [4] | Potency [5] | Potency [6] | Potency [7] | Potency [8] | Potency [9] | Potency [10] | Potency [11] | Potency [12] | Potency [13] | Potency [14] | Potency [15] | Potency [16] | max activation [17] | Potency [18] | Potency [19]
CC[N+]1(CC)CCC(OC(=O)C(O)(c2ccccc2)c2ccccc2)C1 (stereo not drawn) | inactive | inactive | inactive | inactive | inactive | inactive | inactive | inactive | inactive | inactive | 8.71 µM (active) | inactive | inactive | inactive | inactive |  |  |  | 
[F][Sn]([c]1ccccc1)([c]1ccccc1)[c]1ccccc1 | 86.3 nM (active) | 193 nM (active) | 43.3 nM (active) | 0.0611 µM (active) | 1.22 µM (active) | 77 nM (active) | inactive | inactive | inactive | inactive |  | 3.99 µM (active) | 2 µM (active) | 3.09 µM (active) |  | inactive |  |  | 
O=c1c2ccccc2c(=O)c2c1cc(Cl)c1[nH]c3c([nH]c12)c(Cl)cc1c(=O)c2ccccc2c(=O)c13 | inactive | inactive | inactive | inactive | inactive | inactive | inactive | inactive | inactive | inactive | inactive | inactive |  | inactive | inactive |  |  |  | 
CC(C)N(C(=O)CCl)c1ccccc1 | 27300 nM (active) | inactive | 24.3 µM (active) and 27.3 µM (active) | inactive | 54.5 µM (active) | 48.6 µM (active) and inactive | 63.3 µM (active) | inactive | 20 µM (active) | inactive | inactive | 39.9 µM (active) |  | inactive | inactive | inactive |  |  | 
CNC(C)(C)Cc1ccccc1 | inactive | inactive | inactive | inactive | inactive | inactive | inactive | inactive |  | inactive | 9.77 µM (active) | inactive | inactive | inactive | inactive |  | -0.549% (inactive) | inactive | inactive
O=P(Cl)(Cl)Cl | inactive | inactive | inactive | inactive | inactive | inactive | inactive | inactive | inactive | inactive | inactive |  | inactive | inactive | inactive | 23.9 µM (active) |  |  | 
[O]=[Cr](=[O])([OH])[O][Cr](=[O])(=[O])[OH] | 8.71 µM (active) and 6.1 µM (active) | 9.78 µM (active) and 13.7 µM (active) | 7.77 µM (active) and 15.3 µM (active) | inactive | 5.5 µM (active) and 4.85 µM (active) | 8.71 µM (active) and 9.67 µM (active) | inactive | inactive | inactive | inactive | inactive | inactive |  | inactive | inactive | inactive | -13.2% (inactive) and 6.2% (inactive) | inactive | inactive
